According to the supplement of paper PMC6555819:

What was measured:
Assay in all cases: PBM binding z-score (relative to random genomic background probes); higher = stronger binding; sequences stand for … in GC…GCGATTGACAGCGTAGAATGAAGG
[1] = system: PPARg:RXRa DBDmut IVT, anti-RXR (DBD mutation: RXRa K156A/R161A, NR concentration 270 nM, RXRa partner concentration 90 nM)
Outline: (§1)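 Ligand-free nuclear receptor dimers were bound for 1 h to custom Agilent 4×180K protein-binding microarrays. Detection used antibodies against each partner (one per run). Binding z-scores rest on regression-normalized fluorescence, with random background probes as the reference.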

[2] = system: PPARg:RXRa IVT, anti-PPARg (NR concentration 270 nM, RXRa partner concentration 90 nM)
Outline: as §1

[3] = system: PPARg DBDmut:RXRa IVT, anti-PPARg (DBD mutation: PPARg1 K132A/R137A, NR concentration 270 nM, RXRa partner concentration 90 nM)
Outline: as §1

[4] = system: PPARg DBDmut IVT, anti-PPARg (DBD mutation: PPARg1 K132A/R137A, NR concentration 270 nM)
Outline: as §1

[5] = system: PPARg homodimer (NR concentration 180 nM)
Outline: as §1

[6] = system: PXR:RXRa (NR concentration 270 nM, RXRa partner concentration 90 nM)
Outline: as §1

[7] = system: PXR homodimer (NR concentration 270 nM)
Outline: as §1

[8] = system: RARa:RXR (NR concentration 270 nM, RXRa partner concentration 90 nM)
Outline: as §1

[9] = system: RARa homodimer (NR concentration 270 nM)
Outline: as §1

[10] = system: RARb:RXRa (NR concentration 270 nM, RXRa partner concentration 90 nM)
Outline: as §1

Row | Sequence | PBM binding z-score [1] | PBM binding z-score [2] | PBM binding z-score [3] | PBM binding z-score [4] | PBM binding z-score [5] | PBM binding z-score [6] | PBM binding z-score [7] | PBM binding z-score [8] | PBM binding z-score [9] | PBM binding z-score [10]
1 | TACACAGGGTCAAAGGCCAGAGTACGAATGTCGA | 1.53 | 4.08 | 0.992 | 0.428 | 1.44 | 4.11 | 0.543 | 5.47 | 0.487 | 4.53
2 | ACTAGCAGGCCAAGTTTTGGTCACTCAAACAAAG | 0.635 | 0.635 | -0.425 | -0.348 | -0.321 | -0.259 | -0.809 | 0.113 | -0.612 | 0.742
3 | CAAACTAGGTCACTGAGGTCAAAGTCCGTGCGTA | 8.41 | 8.65 | 1.56 | 0.597 | 4.26 | 6.53 | 12.1 | 6.4 | 0.887 | 4.89
4 | ATCTCTCGGTAAGACTCAGTTCAGTGAAGAACGC | 0.0945 | 0.262 | 0.647 | 0.946 | 1.35 | 1.2 | 1.82 | 0.858 | 1.21 | 0.565
5 | CCGACTGCGGCAGAAAGGTTACCATACCATCCGG | -0.1 | 0.0365 | -0.709 | -0.931 | 0.55 | 1.05 | -0.0131 | 1.42 | -0.186 | 1.29
6 | GCGACTGGGGCATCAGCAGGTTTCCATAACTTAA | 3.74 | 2.62 | -1.63 | -0.793 | 0.145 | -0.54 | -0.0807 | -0.096 | -0.582 | 0.524
7 | TAGCCTAGGTCATGCGGGCCAGAATAGTGTCGGC | 1.69 | 2.9 | -0.0114 | -0.646 | 0.886 | 1.66 | -0.503 | 2.58 | -0.8 | 3.83
8 | CCTAGTTGGTCAAGGGCACACACGCTATAGGTAC | 1.1 | 1.69 | -0.275 | 0.0269 | 1.15 | 0.512 | 0.494 | 0.731 | 1.05 | 1.98
9 | TCTTGTAGATCAAAAGTTAAGAAAGCCGAAGCCT | 1.79 | 0.791 | 1.09 | 0.787 | -0.327 | 0.243 | -0.268 | 0.155 | -0.386 | -0.12
10 | TCGAGAAGGTTACCAATGGGGCATTCAGCTTTCT | 1.39 | 0.663 | -1.15 | -0.173 | 0.132 | 0.773 | -1 | 1.49 | -0.803 | 2.26
11 | TCCTATAGGTAAATGCTAGGTGAAAGTCCGATCT | 2.2 | 1.3 | 0.193 | 0.879 | -0.495 | 0.0422 | -0.266 | 0.694 | 0.208 | 0.523
12 | CGTCCAAGGTCAGAGAGGTCTGTGAATGCCGAGT | 2.15 | 2.25 | -0.507 | -0.56 | 2.09 | 2.96 | 1.23 | 3.24 | 0.529 | 4.49
13 | TGAATGAGGCTATAAGATCAGGGAACGTTGCAAA | -0.531 | -0.142 | 0.314 | 0.0126 | -0.853 | -0.467 | -0.512 | -0.215 | -0.382 | -0.0944
14 | CCCAGCAGGCCAATCTGGGTCACTCAAGGCTTGA | 3.08 | 4.97 | -0.484 | -1.45 | 0.339 | 1.31 | -0.346 | 1.46 | -0.731 | 1.63
15 | CCGACTGGGGCATAAGGTGACCATAAGCCAGCCC | 2.39 | 3.15 | -0.511 | -1.28 | 0.186 | -0.504 | -0.373 | 0.332 | -0.248 | 1.23
16 | TCTGCTAGGTCAAAGATGGTCAGCTAATCTGCTA | 4.67 | 3.96 | 0.246 | 0.394 | 0.4 | 1.59 | -0.802 | 2.44 | -0.95 | 3.83
17 | CCGTCTGGGGCAAGGTTACCATAACGCACAGCCA | 1.75 | 2.43 | -0.591 | -1.54 | 0.46 | 0.036 | -0.461 | 0.632 | 0.0974 | 1.72
18 | CCTGCTAGGTCATAGTCAGCTAATCTACAGTATG | 3.96 | 3.31 | 0.51 | 0.574 | 1.15 | 1.16 | -0.0222 | 1.73 | 0.243 | 3.54
19 | CCTCGGCGGACAACAGGAGGTCAGAGCTGCCAGA | -0.701 | -0.463 | -0.701 | -1.7 | 0.632 | 1.32 | 0.232 | 1.76 | 0.119 | 1.96
20 | TGAATGAGGTTATAAGATCAGGGAGCGTTGCAAA | 0.796 | 1.56 | 0.774 | -0.572 | 0.0916 | 0.406 | -0.17 | 0.968 | -0.286 | 1.03
21 | TTACCAAGGTGAAAGGTCGTAGATGCACGCCTTG | 2.23 | 5.05 | 1.07 | 0.00894 | 2.17 | 4.04 | 0.0928 | 5.82 | -0.336 | 3.31
22 | GCAGCTAGGTCAACTGATGGTCAGCTAAAGCTCG | 4.33 | 4.15 | -0.285 | -1.01 | 1.13 | 1.2 | -0.968 | 2.49 | -0.66 | 4.24
23 | GCGACTGGGGCATCAGCAGGTTACCAGAACTTAA | 3.48 | 3.19 | -0.703 | -1.1 | 0.612 | -0.0392 | -0.687 | 0.483 | -0.801 | 0.987
